“And” between values parts separate entries of the source, which are not always exact repeats. Equal entries are not always repeated. Out of some 5,500 compounds screened, about 2,000 (36%) were called active. About 18% were inconclusive and are not listed. Cut-off read from the data, not from the text of the source: active = normalized growth mostly below about 0.91 (no sharp cut-off); inconclusive = no clear call, values can overlap the other calls; inactive = mostly above about 0.92. The list shows a part of the results.
Assay: chemical genetic growth profiling, strain panel (AID 1159580);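 note: tested at 20 µM; growth read once vehicle control cultures reached saturation at 30 °C; 1 = growth at the plate median or of vehicle wells; lower values mean less growth of the strain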
Conditions: growth OD

Measured: normalized growth

CCN(CC)CCOC(=O)c1ccc(N)cc1
inactive: S. cerevisiae deletion strains, locus YJR075W, strain HOC1, hits give low values 1.07 | S. cerevisiae deletion strains, locus YKL009W, strain mrt4, hits give low values 0.978 | S. cerevisiae deletion strains, locus YKL068W, hits give low values 0.987 | S. cerevisiae deletion strains, locus YKL085W, strain MDH1 (second series), hits give low values 0.981 | S. cerevisiae deletion strains, locus YKL085W, strain MDH1, hits give low values 0.981 | S. cerevisiae deletion strains, locus YKL160W, strain elf1, hits give low values 1.01 | S. cerevisiae deletion strains, locus YKL190W, strain CNB1, hits give low values 1.01 | S. cerevisiae deletion strains, locus YKR001C, strain vps1, hits give low values 0.986 | S. cerevisiae deletion strains, locus YKR026C, strain gcn3, hits give low values 0.99 | S. cerevisiae deletion strains, locus YKR091W, strain srl3, hits give low values 0.988 | S. cerevisiae deletion strains, locus YLL001W, strain dnm1, hits give low values 1.02 | S. cerevisiae deletion strains, locus YLL026W, hits give low values 1 | S. cerevisiae deletion strains, locus YLL041C, strain sdh2, hits give low values 0.987 | S. cerevisiae deletion strains, locus YLR027C, strain aat2, hits give low values 0.994 | S. cerevisiae deletion strains, locus YLR039C, strain RIC1, hits give low values 1.03 | S. cerevisiae deletion strains, locus YLR058C, strain SHM2, hits give low values 1.01 | S. cerevisiae deletion strains, locus YLR102C, strain apc9, hits give low values 0.986 | S. cerevisiae deletion strains, locus YLR113W, strain HOG1, hits give low values 1.02 | S. cerevisiae deletion strains, locus YLR221C, strain rsa3, hits give low values 0.958 | S. cerevisiae deletion strains, locus YLR258W, strain gsy2, hits give low values 0.975 | S. cerevisiae deletion strains, locus YLR262C, strain YPT6 (second series), hits give low values 0.991 | S. cerevisiae deletion strains, locus YLR262C, strain YPT6, hits give low values 1.04 | S. cerevisiae deletion strains, locus YLR268W, strain sec22, hits give low values 0.959 | S. cerevisiae deletion strains, locus YLR320W, strain mms22, hits give low values 0.969 | S. cerevisiae deletion strains, locus YLR330W, strain CHS5, hits give low values 1.01 | S. cerevisiae deletion strains, locus YLR342W, strain FKS1 (second series), hits give low values 1 | S. cerevisiae deletion strains, locus YLR342W, strain FKS1, hits give low values 1.02 | S. cerevisiae deletion strains, locus YLR357W, strain rsc2, hits give low values 0.955 | S. cerevisiae deletion strains, locus YLR370C, strain arc18, hits give low values 1.01 | S. cerevisiae deletion strains, locus YLR371W, strain rom2, hits give low values 0.992 | S. cerevisiae deletion strains, locus YLR384C, strain iki3, hits give low values 0.991 | S. cerevisiae deletion strains, locus YLR418C, strain cdc73, hits give low values 0.975 | S. cerevisiae deletion strains, locus YML016C, strain PPZ1, hits give low values 1.01 | S. cerevisiae deletion strains, locus YML032C, strain rad52, hits give low values 0.99 | S. cerevisiae deletion strains, locus YML120C, strain ndi1, hits give low values 0.989 | S. cerevisiae deletion strains, locus YML124C, strain tub3, hits give low values 0.995 | S. cerevisiae deletion strains, locus YMR058W, strain fet3, hits give low values 0.983 | S. cerevisiae deletion strains, locus YMR078C, strain ctf18, hits give low values 0.992 | S. cerevisiae deletion strains, locus YMR125W, strain sto1, hits give low values 0.962 | S. cerevisiae deletion strains, locus YMR129W, hits give low values 0.982 | S. cerevisiae deletion strains, locus YMR205C, strain PFK2, hits give low values 1 | S. cerevisiae deletion strains, locus YMR223W, strain ubp8, hits give low values 0.997 | S. cerevisiae deletion strains, locus YMR231W, strain pep5, hits give low values 0.997 | S. cerevisiae deletion strains, locus YMR263W, strain SAP30, hits give low values 1.01 and 0.982 | S. cerevisiae deletion strains, locus YMR307W, strain GAS1, hits give low values 0.975 and 0.992 | S. cerevisiae deletion strains, locus YNL067W, strain RPL9B, hits give low values 1.01 | S. cerevisiae deletion strains, locus YNL071W, strain lat1, hits give low values 0.966 | S. cerevisiae deletion strains, locus YNL128W, strain TEP1, hits give low values 1.01 | S. cerevisiae deletion strains, locus YNL153C, strain GIM3, hits give low values 1.01 and 0.998 | S. cerevisiae deletion strains, locus YNL175C, strain NOP13, hits give low values 0.991 | S. cerevisiae deletion strains, locus YNL183C, strain NPR1, hits give low values 1 | S. cerevisiae deletion strains, locus YNL197C, strain WHI3, hits give low values 0.986 | S. cerevisiae deletion strains, locus YNL209W, strain ssb2, hits give low values 0.975 | S. cerevisiae deletion strains, locus YNL224C, strain SQS1, hits give low values 0.998 | S. cerevisiae deletion strains, locus YNL233W, strain BNI4, hits give low values 1.01 | S. cerevisiae deletion strains, locus YNL248C, strain rpa49, hits give low values 0.938 | S. cerevisiae deletion strains, locus YNL250W, strain rad50, hits give low values 0.986 | S. cerevisiae deletion strains, locus YNL271C, strain bni1, hits give low values 0.985 | S. cerevisiae deletion strains, locus YNL298W, strain CLA4, hits give low values 0.99 | S. cerevisiae deletion strains, locus YNL307C, strain MCK1, hits give low values 0.986 | S. cerevisiae deletion strains, locus YNL322C, strain KRE1 (second series), hits give low values 0.986 | S. cerevisiae deletion strains, locus YNL322C, strain KRE1, hits give low values 1 and 0.981 | S. cerevisiae deletion strains, locus YNR049C, strain mso1, hits give low values 0.975 | S. cerevisiae deletion strains, locus YNR052C, strain pop2, hits give low values 0.988 | S. cerevisiae deletion strains, locus YOL006C, strain TOP1, hits give low values 1.04 | S. cerevisiae deletion strains, locus YOL012C, strain htz1 0.92 | S. cerevisiae deletion strains, locus YOL147C, strain pex11, hits give low values 0.988 | S. cerevisiae deletion strains, locus YOR001W, strain rrp6, hits give low values 1.01 | S. cerevisiae deletion strains, locus YOR061W, strain CKA2, hits give low values 1.01 | S. cerevisiae deletion strains, locus YOR069W, strain VPS5, hits give low values 1.01 | S. cerevisiae deletion strains, locus YOR070C, strain gyp1, hits give low values 0.996 | S. cerevisiae deletion strains, locus YOR080W, strain dia2, hits give low values 0.996 | S. cerevisiae deletion strains, locus YOR083W, strain WHI5 (second series), hits give low values 0.979 | S. cerevisiae deletion strains, locus YOR083W, strain WHI5, hits give low values 1 | S. cerevisiae deletion strains, locus YOR106W, strain vam3, hits give low values 1.02 | S. cerevisiae deletion strains, locus YOR136W, strain idh2, hits give low values 0.996 | S. cerevisiae deletion strains, locus YOR144C, strain elg1, hits give low values 0.994 | S. cerevisiae deletion strains, locus YOR184W, strain ser1, hits give low values 0.991 | S. cerevisiae deletion strains, locus YOR231W, strain MKK1, hits give low values 1.02 | S. cerevisiae deletion strains, locus YOR265W, strain rbl2, hits give low values 0.985 | S. cerevisiae deletion strains, locus YOR270C, strain vph1, hits give low values 0.983 | S. cerevisiae deletion strains, locus YOR290C, strain snf2, hits give low values 0.946 | S. cerevisiae deletion strains, locus YOR316C, strain cot1, hits give low values 0.992 | S. cerevisiae deletion strains, locus YPL051W, strain arl3, hits give low values 0.997 | S. cerevisiae deletion strains, locus YPL055C, strain LGE1, hits give low values 1.03 | S. cerevisiae deletion strains, locus YPL078C, strain atp4, hits give low values 1.02 | S. cerevisiae deletion strains, locus YPL106C, strain sse1, hits give low values 0.929 | S. cerevisiae deletion strains, locus YPL240C, strain hsp82, hits give low values 0.991 | S. cerevisiae deletion strains, locus YPL241C, strain CIN2, hits give low values 0.993 | S. cerevisiae deletion strains, locus YPL256C, strain CLN2, hits give low values 1.04 | S. cerevisiae deletion strains, locus YPR119W, strain clb2, hits give low values 0.986 | S. cerevisiae deletion strains, locus YPR141C, strain kar3, hits give low values 0.989 | S. cerevisiae deletion strains, locus YPR163C, strain tif3, hits give low values 0.994 | S. cerevisiae deletion strains, locus YPR167C, strain met16, hits give low values 0.991 | S. cerevisiae deletion strains, strain wtn01, hits give low values 0.996 | S. cerevisiae strains, strain wild type, hits give low values 1.01
